In PubChem BioAssay (Tox21) one finds Potency and activation data, which are given here for 40 molecules.

Inconclusive results are not listed. A call without a number means that no potency is given here. A number with no mark means an inactive call. Active and inactive are the calls of the source. Calls come from the whole dose curve.

The test can be described thus: cAMP Responsive Elements (CRE) small molecule agonists, cell-based qHTS assay (AID 1963590). The conditions noted are these: CRE-bla HEK293T, beta-lactamase FRET ratio, 3 h; series mostly up to 92.4 µM. The source says:
U.S. Tox21 Program National Center for Advancing Translational Sciences [NCATS] Division of Preclinical Innovation [DPI] U.S. Environmental Protection Agency [EPA] National Institutes of Environmental Health Sciences [NIEHS] National Toxicology Program [NTP] U.S. Food and Drug Administration [FDA] Tox21 Assay Overview: CREB (cyclic-AMP Responsive Element Binding Protein) is a cellular transcription factor. It binds to certain DNA sequences called cAMP Responsive Elements (CRE) and regulates the transcription of the genes. […] This cell line can be used to find agonists/antagonists of the cyclic AMP signaling pathway. The activation of the report gene under culture conditions can be detected by fluorescence intensity. This cell line has been used to screen the Tox21 10K compound library to identify agonists that induce oxidative stress.
Tox21 Assay Protocol Summary: CRE-bla Hek 293T cells were suspended in assay medium (DMEM containing 10% dialyzed FBS, 0.1 mM NEAA, 1 mM sodium pyruvate and 25 mM HEPES) and dispensed at 2,000 cells/5 uL /well into 1536-well black wall/clear bottom plates using a Multidrop Combi (ThermoFisher Scientific, Waltham, MA) dispenser. After the assay plates were incubated at 37 C/5% CO2 for 18 hrs, 23 nL of compounds dissolved in DMSO, positive controls or DMSO only was transferred to the assay plate by a pintool workstation (Kalypsys, San Diego, CA). After the plates were incubated at 37 C/5% CO2 for 3 hrs, 1 uL of LiveBLAzer B/G FRET substrate (Invitrogen, Carlsbad, CA) was added to each well using Bioraptr Flying Reagent Dispenser (FRD, Aurora Discovery, San Diego, CA). The plates were incubated at room temperature for 2 h.
(In general: Quantitative high-throughput screening tests each substance at several concentrations.)
Take `CCCCC(CC)COP(=O)(O)O` (stereo not given): the Potency result was “inactive”.

On to `c1ccc(Sc2ccccc2)cc1`, for which the Potency entry is “inactive”. As for `C=Cc1ccc(C=C)cc1`, the Potency entry is “inactive”. Turning to `FC(F)(Cl)C(F)(Cl)Cl`, the Potency result was “inactive”. Still for that read-out and setting: the value for `CCCCCCCC#N` was “inactive”; that for `CC(=O)OC(C(=O)c1ccccc1)c1ccccc1` (stereo not given) was “inactive”; that for `C/C(=C\c1ccc(C(=O)O)cc1)c1ccc2c(c1)C(C)(C)CCC2(C)C` was “inactive”. Take `COc1cc([N+](=O)[O-])ccc1N`: the Potency result was “inactive”. Take `N=C(N)S(=O)O`: the Potency result is “inactive”.

Regarding `NCCN1CCOCC1`, the Potency result was “inactive”. For `CCCNC(C)(C)COC(=O)c1ccccc1`, the Potency result is “inactive”. With `CCC(Cl)C(Cl)C(Cl)CC(Cl)C(Cl)C(C)Cl` (stereo not given), the Potency entry was “inactive”. Consider `N[C@@H]1CONC1=O`, for which the Potency result was “inactive”. With `COc1cc2nc(N(C)CCCNC(=O)C3CCCO3)nc(N)c2cc1OC` (stereo not given), the Potency entry was “inactive”. As to `CC(C)C(C)C`, the Potency result was “inactive”. For `CCCCCCOc1ccccc1C(N)=O`, the Potency result was “inactive”.

For `CNCCCCOc1ccccc1Cc1ccccc1`, the Potency entry was “inactive”. In the case of `C[Si](C)(C)O[Si](O)(O)O`, the Potency result was “inactive”. Regarding `CCCCCSCCCCC`, the Potency entry is “inactive”. Regarding `CCCCCCCCOC(=O)c1ccc(O)cc1`, the Potency entry is “inactive”. On the same count and under the same terms, next, `OC(CN1CCC(Cc2ccc(F)cc2)CC1)c1ccc(Cl)cc1` (stereo not given): “inactive”; `CCN(CC)c1ccc(C(=C2C=CC(=[N+](CC)CC)C=C2)c2cc(S(=O)(=O)O)ccc2S(=O)(=O)[O-])cc1`: “inactive”; `CNCCC(Oc1ccc(C(F)(F)F)cc1)c1ccccc1` (stereo not given): “inactive”. Take `Nc1c(Cl)cc(Cl)cc1[N+](=O)[O-]`: the Potency result was “inactive”.

As to `CC(=O)CCc1ccc(OC(C)=O)cc1`, the Potency entry was “inactive”. For `CCN(CC)CCNC(=O)COc1ccc(OC)cc1`, the Potency entry was “inactive”.

Turning to `COc1ccc(OC)c(Cl)c1`, the Potency entry is “inactive”.

Turning to `CN(C)CCCN(C)C`, the activation was -0.0363% [at 8.39 µM].

For `Cc1onc(-c2ccccc2Cl)c1C(=O)N[C@@H]1C(=O)N2[C@@H]1SC(C)(C)[C@@H]2C(=O)O`, the Potency entry was “inactive”. For the molecule `CCS(=O)(=O)c1ccc(OC)c(C(=O)OC)c1`, the Potency entry was “inactive”.

On to `CC1CCC(CO)CC1` (stereo not given), for which the Potency entry was “inactive”. With `Cc1ncc([C@@H](CCCCCCc2ccc3c(n2)NCCC3)CC(=O)O)cn1`, the Potency entry was “inactive”. With `O=C(CS)OCCOC(=O)CS`, the Potency entry was “inactive”. In the case of `Fc1ccc(C(c2ccc(F)cc2)N2CCNCC2)cc1`, the Potency result is “inactive”. Turning to `N#CCCOCCC#N`, the Potency result was “inactive”. Regarding `SC1CCCC1`, the Potency entry was “inactive”. In the case of `S=c1nccc[nH]1`, the Potency result was “inactive”. `C[C@H](CS)C(=O)N1CCC[C@H]1C(=O)O`: the Potency entry was “inactive”.

As for `CCCCOC(=O)c1ccccc1`, the Potency entry was “inactive”. Still for that read-out and setting: next, `C[N+]1(C)CCC(OC(=O)C(O)(c2ccccc2)C2CCCC2)C1` (stereo not given): “inactive”.
